Experimental data reported in article PMC7862700, “An all-to-all approach to the identification of sequence-specific readers for epigenetic DNA modifications on cytosine”.

What was measured:
Assay in all cases: DAPPL (digital affinity profiling via proximity ligation, sequencing); 10 mM Tris-HCl pH 7.5, 50 mM NaCl, 1 mM DTT, 4% glycerol, room temperature, 30 min; GST-TFs on glutathione beads, 16-mer random dsDNA library, 0.1% formaldehyde crosslink after washing; high values mean tight binding
FLI1 = biological target: T1, FLI1 (Homo sapiens, UniProt Q01543 1-452); details: protein: recombinant; tags: N-terminal GST; dsDNA, one strand shown
T1 sequence: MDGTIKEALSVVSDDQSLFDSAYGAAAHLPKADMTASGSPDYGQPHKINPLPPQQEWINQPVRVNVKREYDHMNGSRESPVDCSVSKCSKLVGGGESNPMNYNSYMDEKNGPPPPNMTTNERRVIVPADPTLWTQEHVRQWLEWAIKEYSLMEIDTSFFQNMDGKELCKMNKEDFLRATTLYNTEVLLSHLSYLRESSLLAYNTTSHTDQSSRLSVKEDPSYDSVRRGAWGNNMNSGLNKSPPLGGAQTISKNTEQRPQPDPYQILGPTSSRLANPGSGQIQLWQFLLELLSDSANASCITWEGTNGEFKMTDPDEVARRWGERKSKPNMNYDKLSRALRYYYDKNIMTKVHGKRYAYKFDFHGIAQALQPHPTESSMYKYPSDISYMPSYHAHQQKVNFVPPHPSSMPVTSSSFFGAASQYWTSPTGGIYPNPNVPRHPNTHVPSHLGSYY
Method in brief: (§1)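 After expression in yeast as GST fusions, human transcription factors were bound to glutathione beads, DNA-barcoded and mixed with a tag-only sample. The pools were incubated with 200 nmole of a 16-mer random double-stranded DNA library in Tris/NaCl/DTT/glycerol buffer (30 min, room temperature), washed and crosslinked with 0.1% formaldehyde. Proximity ligation with BsaI/T4 ligase ran for 1 h at 37 °C, before PCR amplification and sequencing on an Illumina NextSeq500. Binding signal is a hexamer's read frequency for a factor divided by its frequency for the tag-only sample.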

ELK1 = biological target: T2, ELK1 (Homo sapiens, UniProt P19419 1-428); details: protein: recombinant; tags: N-terminal GST; dsDNA, one strand shown
T2 sequence: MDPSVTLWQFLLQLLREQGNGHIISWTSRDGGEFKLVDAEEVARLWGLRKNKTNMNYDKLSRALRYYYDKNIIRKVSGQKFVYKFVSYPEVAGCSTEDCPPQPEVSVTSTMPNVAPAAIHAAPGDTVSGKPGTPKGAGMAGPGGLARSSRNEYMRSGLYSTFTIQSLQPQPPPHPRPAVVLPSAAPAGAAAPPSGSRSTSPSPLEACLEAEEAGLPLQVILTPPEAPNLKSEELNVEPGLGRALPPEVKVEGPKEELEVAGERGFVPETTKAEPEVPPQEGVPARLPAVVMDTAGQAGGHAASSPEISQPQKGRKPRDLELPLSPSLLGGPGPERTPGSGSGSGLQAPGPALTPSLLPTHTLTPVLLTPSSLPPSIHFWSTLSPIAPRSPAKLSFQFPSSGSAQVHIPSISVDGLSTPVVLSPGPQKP
Method in brief: as §1

GABPA = biological target: T3, GABPA (Homo sapiens, UniProt Q06546 1-454); details: protein: recombinant; tags: N-terminal GST; dsDNA, one strand shown
T3 sequence: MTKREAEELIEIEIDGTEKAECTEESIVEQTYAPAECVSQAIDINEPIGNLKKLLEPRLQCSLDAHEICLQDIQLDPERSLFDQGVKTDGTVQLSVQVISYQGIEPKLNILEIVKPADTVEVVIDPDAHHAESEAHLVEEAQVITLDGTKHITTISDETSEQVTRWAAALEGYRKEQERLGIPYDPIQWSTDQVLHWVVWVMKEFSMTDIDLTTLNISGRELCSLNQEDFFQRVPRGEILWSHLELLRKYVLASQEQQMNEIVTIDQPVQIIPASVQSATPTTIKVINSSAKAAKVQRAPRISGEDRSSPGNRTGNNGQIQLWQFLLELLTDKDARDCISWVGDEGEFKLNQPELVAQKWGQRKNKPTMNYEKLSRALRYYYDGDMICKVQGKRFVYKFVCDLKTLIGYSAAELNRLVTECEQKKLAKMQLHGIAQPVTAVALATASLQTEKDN
Method in brief: as §1

ERG = biological target: T4, ERG (Homo sapiens, UniProt P11308 1-479); details: protein: recombinant; tags: N-terminal GST; dsDNA, one strand shown
T4 sequence: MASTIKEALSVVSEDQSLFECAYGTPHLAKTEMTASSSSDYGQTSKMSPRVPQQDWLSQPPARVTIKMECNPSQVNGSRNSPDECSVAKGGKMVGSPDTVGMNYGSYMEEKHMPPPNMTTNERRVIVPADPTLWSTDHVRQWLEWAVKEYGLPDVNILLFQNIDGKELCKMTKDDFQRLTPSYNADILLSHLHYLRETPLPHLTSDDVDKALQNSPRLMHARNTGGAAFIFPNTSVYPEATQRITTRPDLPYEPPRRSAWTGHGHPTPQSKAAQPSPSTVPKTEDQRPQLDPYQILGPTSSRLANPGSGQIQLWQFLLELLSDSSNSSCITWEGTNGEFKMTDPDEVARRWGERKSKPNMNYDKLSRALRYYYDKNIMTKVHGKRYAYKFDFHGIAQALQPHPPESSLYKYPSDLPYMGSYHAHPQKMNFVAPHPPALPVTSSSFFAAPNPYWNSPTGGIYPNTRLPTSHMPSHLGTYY
Method in brief: as §1

ELF1 = ELF1 (Homo sapiens, UniProt P32519 1-619); details: protein: recombinant; tags: N-terminal GST; dsDNA, one strand shown
Sequence of ELF1 (P32519 whole entry): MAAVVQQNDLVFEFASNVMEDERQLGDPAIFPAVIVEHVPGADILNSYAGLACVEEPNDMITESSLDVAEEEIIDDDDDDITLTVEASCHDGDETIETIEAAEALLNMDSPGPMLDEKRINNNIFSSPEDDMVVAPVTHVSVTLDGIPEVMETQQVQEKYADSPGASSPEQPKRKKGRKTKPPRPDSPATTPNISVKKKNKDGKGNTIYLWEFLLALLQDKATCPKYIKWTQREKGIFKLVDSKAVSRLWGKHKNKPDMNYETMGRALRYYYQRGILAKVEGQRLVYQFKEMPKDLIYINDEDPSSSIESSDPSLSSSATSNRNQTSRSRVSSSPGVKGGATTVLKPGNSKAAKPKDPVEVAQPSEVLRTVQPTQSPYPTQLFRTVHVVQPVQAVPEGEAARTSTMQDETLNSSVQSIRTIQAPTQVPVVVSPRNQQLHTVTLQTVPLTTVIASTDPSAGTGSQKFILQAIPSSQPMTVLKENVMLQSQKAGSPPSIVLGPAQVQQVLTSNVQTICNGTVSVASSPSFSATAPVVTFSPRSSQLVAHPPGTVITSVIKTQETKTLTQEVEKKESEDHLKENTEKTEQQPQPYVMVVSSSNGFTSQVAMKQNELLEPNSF
Method in brief: as §1

EHF = biological target: T5, EHF (Homo sapiens, UniProt Q9NZC4 1-300); details: protein: recombinant; tags: N-terminal GST; dsDNA, one strand shown
T5 sequence: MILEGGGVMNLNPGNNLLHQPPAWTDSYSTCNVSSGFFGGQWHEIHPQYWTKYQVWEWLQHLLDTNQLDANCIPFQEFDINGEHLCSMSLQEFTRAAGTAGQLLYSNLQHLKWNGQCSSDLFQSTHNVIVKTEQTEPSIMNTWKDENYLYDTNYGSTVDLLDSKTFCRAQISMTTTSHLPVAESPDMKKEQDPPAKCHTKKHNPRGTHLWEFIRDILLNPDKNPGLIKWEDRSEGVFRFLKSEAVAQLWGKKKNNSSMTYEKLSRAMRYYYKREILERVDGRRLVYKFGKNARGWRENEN
Method in brief: as §1

SPI1 = SPI1 (Homo sapiens, UniProt P17947 1-270); details: protein: recombinant; tags: N-terminal GST; dsDNA, one strand shown
Method in brief: as §1

SPIB = SPIB (Homo sapiens, UniProt Q01892 1-262); details: protein: recombinant; tags: N-terminal GST; dsDNA, one strand shown
Sequence of SPIB (Q01892 whole entry): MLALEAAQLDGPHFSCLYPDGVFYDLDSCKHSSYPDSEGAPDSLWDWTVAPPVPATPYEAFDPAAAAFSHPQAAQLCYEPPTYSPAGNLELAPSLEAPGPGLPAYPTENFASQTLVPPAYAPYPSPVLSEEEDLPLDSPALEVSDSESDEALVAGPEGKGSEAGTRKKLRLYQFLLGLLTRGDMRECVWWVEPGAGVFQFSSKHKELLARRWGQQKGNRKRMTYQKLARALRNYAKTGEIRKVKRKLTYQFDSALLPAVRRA
Method in brief: as §1

ELK3 = biological target: T6, ELK3 (Homo sapiens, UniProt P41970 1-407); details: protein: recombinant; tags: N-terminal GST; dsDNA, one strand shown
T6 sequence: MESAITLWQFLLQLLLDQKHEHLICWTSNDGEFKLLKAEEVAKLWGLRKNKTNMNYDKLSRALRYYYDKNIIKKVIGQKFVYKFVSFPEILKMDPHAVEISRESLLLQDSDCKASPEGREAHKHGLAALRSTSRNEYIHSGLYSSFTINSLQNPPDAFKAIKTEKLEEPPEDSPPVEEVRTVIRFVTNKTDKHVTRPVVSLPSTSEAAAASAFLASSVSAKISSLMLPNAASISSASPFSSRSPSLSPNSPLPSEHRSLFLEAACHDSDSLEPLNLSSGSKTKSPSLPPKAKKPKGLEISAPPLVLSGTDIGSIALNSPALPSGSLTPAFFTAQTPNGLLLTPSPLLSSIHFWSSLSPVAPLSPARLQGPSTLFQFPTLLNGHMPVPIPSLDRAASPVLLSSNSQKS
Method in brief: as §1

FEV = biological target: T7, FEV (Homo sapiens, UniProt Q99581 1-238); details: protein: recombinant; tags: N-terminal GST; dsDNA, one strand shown
T7 sequence: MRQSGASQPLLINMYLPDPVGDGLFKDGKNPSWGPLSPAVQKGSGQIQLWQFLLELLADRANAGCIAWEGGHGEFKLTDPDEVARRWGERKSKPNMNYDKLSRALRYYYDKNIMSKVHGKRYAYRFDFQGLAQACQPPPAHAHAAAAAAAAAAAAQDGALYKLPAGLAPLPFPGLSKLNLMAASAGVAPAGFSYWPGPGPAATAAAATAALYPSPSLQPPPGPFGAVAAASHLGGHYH
Method in brief: as §1

ETV5 = ETV5 (Homo sapiens, UniProt P41161 1-510); details: protein: recombinant; tags: N-terminal GST; dsDNA, one strand shown
Sequence of ETV5 (P41161 whole entry): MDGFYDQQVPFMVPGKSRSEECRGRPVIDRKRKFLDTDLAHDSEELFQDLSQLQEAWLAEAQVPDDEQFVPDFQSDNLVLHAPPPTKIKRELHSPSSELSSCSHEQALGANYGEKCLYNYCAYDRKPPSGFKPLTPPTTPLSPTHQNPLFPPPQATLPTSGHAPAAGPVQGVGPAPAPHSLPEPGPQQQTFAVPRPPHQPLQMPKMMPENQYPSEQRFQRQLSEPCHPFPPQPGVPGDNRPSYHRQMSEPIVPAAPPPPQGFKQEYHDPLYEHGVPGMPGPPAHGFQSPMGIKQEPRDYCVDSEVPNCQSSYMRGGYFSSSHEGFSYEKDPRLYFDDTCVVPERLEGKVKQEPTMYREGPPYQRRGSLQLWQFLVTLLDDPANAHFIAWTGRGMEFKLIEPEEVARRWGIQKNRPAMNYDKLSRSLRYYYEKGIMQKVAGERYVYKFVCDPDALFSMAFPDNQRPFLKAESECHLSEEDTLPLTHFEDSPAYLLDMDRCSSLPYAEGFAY
Method in brief: as §1

HSF1 = HSF1 (Homo sapiens, UniProt Q00613 1-529); details: protein: recombinant; tags: N-terminal GST; chain copies: 3; dsDNA, one strand shown
Sequence of HSF1 (Q00613 whole entry): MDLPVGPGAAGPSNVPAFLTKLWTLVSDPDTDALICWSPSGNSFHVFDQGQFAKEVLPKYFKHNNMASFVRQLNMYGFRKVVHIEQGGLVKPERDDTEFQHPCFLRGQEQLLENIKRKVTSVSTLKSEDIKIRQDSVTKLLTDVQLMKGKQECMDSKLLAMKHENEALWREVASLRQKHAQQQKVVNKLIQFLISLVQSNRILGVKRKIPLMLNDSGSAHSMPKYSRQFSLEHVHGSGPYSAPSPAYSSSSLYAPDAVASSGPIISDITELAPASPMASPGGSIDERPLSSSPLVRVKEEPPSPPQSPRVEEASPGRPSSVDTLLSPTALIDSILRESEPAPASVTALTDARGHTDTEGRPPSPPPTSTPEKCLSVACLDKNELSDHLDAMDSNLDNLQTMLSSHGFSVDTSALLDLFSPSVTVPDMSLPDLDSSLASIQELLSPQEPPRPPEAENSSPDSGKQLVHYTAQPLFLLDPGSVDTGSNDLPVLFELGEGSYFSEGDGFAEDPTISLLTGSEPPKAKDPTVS
Method in brief: as §1

SPIC = biological target: T8, SPIC (Homo sapiens, UniProt Q8N5J4 1-248); details: protein: recombinant; tags: N-terminal GST; dsDNA, one strand shown
T8 sequence: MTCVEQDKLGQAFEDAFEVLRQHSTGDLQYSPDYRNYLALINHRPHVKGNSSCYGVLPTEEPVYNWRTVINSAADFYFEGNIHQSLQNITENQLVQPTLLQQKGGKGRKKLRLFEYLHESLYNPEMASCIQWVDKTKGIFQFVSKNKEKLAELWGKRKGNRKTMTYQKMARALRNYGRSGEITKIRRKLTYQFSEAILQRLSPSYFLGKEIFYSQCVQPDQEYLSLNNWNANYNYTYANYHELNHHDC
Method in brief: as §1

ELF4 = ELF4 (Homo sapiens, UniProt Q99607 1-663); details: protein: recombinant; tags: N-terminal GST; dsDNA, one strand shown
Sequence of ELF4 (Q99607 whole entry): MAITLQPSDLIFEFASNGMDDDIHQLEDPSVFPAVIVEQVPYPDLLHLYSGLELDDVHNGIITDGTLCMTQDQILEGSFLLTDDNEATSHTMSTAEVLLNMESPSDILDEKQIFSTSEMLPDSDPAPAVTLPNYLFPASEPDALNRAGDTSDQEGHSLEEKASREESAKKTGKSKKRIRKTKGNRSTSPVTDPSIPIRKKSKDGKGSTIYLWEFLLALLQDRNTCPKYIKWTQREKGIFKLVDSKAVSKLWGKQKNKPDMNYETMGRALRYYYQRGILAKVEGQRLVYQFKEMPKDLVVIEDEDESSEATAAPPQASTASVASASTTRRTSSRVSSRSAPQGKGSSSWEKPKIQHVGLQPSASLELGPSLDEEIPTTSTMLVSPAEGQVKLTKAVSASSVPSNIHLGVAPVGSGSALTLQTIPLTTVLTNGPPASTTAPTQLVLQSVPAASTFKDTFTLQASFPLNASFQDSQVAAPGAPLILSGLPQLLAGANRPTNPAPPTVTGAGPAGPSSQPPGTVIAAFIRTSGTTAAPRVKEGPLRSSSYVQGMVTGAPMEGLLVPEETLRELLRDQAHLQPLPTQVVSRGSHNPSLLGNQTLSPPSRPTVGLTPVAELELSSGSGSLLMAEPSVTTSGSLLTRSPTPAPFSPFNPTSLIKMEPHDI
Method in brief: as §1

ELK4 = biological target: T9, ELK4 (Homo sapiens, UniProt P28324-2 1-405); details: protein: recombinant; tags: N-terminal GST; dsDNA, one strand shown
T9 sequence: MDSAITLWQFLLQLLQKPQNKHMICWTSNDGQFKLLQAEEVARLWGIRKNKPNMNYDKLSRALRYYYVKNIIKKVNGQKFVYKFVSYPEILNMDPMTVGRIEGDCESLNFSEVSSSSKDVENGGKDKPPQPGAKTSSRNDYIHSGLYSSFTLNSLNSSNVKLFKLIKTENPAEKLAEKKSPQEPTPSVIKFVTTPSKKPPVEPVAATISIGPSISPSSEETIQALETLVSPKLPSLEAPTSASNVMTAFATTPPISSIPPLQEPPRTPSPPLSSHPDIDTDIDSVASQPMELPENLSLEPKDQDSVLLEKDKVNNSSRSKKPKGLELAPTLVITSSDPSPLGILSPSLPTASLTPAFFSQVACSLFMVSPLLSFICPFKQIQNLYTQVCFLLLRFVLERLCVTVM
Method in brief: as §1

ETV2 = biological target: T10, ETV2 (Homo sapiens, UniProt O00321 1-342); details: protein: recombinant; tags: N-terminal GST; dsDNA, one strand shown
T10 sequence: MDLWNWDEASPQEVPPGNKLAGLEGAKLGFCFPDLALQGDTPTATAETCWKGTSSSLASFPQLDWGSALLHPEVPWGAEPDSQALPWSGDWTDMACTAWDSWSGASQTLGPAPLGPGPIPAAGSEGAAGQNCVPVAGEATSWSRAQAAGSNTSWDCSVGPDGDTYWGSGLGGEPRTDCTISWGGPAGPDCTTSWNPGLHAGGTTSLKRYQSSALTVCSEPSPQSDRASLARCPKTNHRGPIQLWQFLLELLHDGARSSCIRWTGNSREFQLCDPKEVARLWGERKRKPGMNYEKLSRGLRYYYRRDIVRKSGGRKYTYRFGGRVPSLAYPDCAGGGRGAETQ
Method in brief: as §1

ELF3 = biological target: T11, ELF3 (Homo sapiens, UniProt P78545 1-371); details: protein: recombinant; tags: N-terminal GST; dsDNA, one strand shown
T11 sequence: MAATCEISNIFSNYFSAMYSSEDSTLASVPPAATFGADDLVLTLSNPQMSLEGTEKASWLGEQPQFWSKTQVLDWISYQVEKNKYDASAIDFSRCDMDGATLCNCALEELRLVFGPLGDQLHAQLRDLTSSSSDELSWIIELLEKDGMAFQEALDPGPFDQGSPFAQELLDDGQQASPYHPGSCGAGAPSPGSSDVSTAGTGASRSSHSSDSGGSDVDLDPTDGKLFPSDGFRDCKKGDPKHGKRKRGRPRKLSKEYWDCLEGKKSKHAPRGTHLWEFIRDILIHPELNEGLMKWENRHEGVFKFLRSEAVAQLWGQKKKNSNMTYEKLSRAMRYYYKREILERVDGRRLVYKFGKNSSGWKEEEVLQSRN
Method in brief: as §1

ETV1 = ETV1 (Homo sapiens, UniProt P50549 1-477); details: protein: recombinant; tags: N-terminal GST; dsDNA, one strand shown
Sequence of ETV1 (P50549 whole entry): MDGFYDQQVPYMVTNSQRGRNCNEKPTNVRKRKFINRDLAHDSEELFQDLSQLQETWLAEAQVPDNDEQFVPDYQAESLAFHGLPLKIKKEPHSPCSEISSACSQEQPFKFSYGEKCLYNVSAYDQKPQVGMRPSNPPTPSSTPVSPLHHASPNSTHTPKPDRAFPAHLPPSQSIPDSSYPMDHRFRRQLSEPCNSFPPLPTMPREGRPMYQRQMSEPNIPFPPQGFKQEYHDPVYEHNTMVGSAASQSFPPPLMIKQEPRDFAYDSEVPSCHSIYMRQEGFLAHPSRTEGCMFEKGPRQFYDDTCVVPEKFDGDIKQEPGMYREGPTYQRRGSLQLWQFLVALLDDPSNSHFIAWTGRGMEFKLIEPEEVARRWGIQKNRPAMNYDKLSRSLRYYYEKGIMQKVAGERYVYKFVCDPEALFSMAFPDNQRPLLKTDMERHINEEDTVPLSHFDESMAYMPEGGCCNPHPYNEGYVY
Method in brief: as §1

CGTTCC was tested, and the binding signal (FLI1) was 1.43 fold enrichment (6-mer frequency, TF over GST control), the binding signal (ELK1) was 1.35 fold enrichment (6-mer frequency, TF over GST control) and the binding signal (GABPA) was 1.29 fold enrichment (6-mer frequency, TF over GST control). The binding signal (ERG) was 1.45 fold enrichment (6-mer frequency, TF over GST control), the binding signal (ELF1) was 1.44 fold enrichment (6-mer frequency, TF over GST control) and the binding signal (EHF) was 1.42 fold enrichment (6-mer frequency, TF over GST control). The binding signal (SPI1) was 1.44 fold enrichment (6-mer frequency, TF over GST control), the binding signal (SPIB) was 1.54 fold enrichment (6-mer frequency, TF over GST control) and the binding signal (ELK3) was 1.46 fold enrichment (6-mer frequency, TF over GST control). For the same sequence, the binding signal (FEV) was 1.5 fold enrichment (6-mer frequency, TF over GST control), the binding signal (ETV5) was 1.47 fold enrichment (6-mer frequency, TF over GST control) and the binding signal (HSF1) was 1.44 fold enrichment (6-mer frequency, TF over GST control). For the same sequence, the binding signal (SPIC) was 1.51 fold enrichment (6-mer frequency, TF over GST control), the binding signal (ELF4) was 1.47 fold enrichment (6-mer frequency, TF over GST control) and the binding signal (ELK4) was 1.31 fold enrichment (6-mer frequency, TF over GST control). For the same sequence, the binding signal (ETV2) was 1.33 fold enrichment (6-mer frequency, TF over GST control), the binding signal (ELF3) was 1.27 fold enrichment (6-mer frequency, TF over GST control) and the binding signal (ETV1) was 1.47 fold enrichment (6-mer frequency, TF over GST control).
